# TRPV1 potentiator: HTS Assay for Compounds that Act as Potentiators of the Vanilloid Receptor 1 | TRPV1-expressing cells, Fluo-8 calcium influx, capsaicin EC20 potentiation | potentiation, % at 8.33 µM | 0.02% of 320,000 active | AID 540277, 2011; in the data active = potentiation above about 80%; inconclusive = between about 30% and that limit
#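 Fluo-8 calcium influx in TRPV1-expressing cells, kinetic read (ex 480/em 520 nm). Compound added and read 3 min for agonist activity, followed by capsaicin at EC20 final and 2 min further read for enhancement.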
# TRPV1 ag: HTS Assay for Compounds that Act as Agonists of the Vanilloid Receptor 1; activation, % at 8.33 µM; 0.19% of 320,000 active; TRPV1-expressing cells, Fluo-8 calcium influx, agonist mode; in the data active = activation above about 80%; inconclusive = between about 30% and that limit
#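 Cells expressing TRPV1 were dye-loaded with Fluo-8 and read kinetically: 10 s baseline, 3 min after compound (agonist portion), then 2 min after EC20 capsaicin (allosteric enhancer portion). Calcium-bound dye fluorescence at 480/520 nm.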
# KCNH2 WT inh: qHTS for Inhibitors of KCHN2 3.1: Wildtype qHTS; Voltage-gated inwardly rectifying potassium channel KCNH2 (Homo sapiens), Q12809; U2OS, BacMam KCNH2, thallium flux FluxOr; active compounds read low; activity change, % at 1.84 µM; 0.37% of 340,000 active;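 active = maximum activity change below -70%; inconclusive = maximum activity change between -70% and -50%; inactive = maximum activity change above -50%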
#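 U2OS cells were transduced with wild-type KCNH2 virus (2.03 x 10^8 / mL) for 4 h at room temperature, then cultured overnight at 37 C. Thallium flux was read with FluxOr dye. Rate constants were normalized to DMSO controls.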
# KCNH2 3.1 block: qHTS for Inhibitors of KCHN2 3.1: Mutant qHTS. Potassium voltage-gated channel subfamily H member 2, brain isoform KCNH2 3.1 (human). activity change, % (tested at about 1.8 µM). U2OS KCNH2 3.1, thallium flux FluxOr; active compounds read low. 0.95% of 340,000 active. AID 720553, 2013;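 active = maximum activity change below -70%; inconclusive = maximum activity change from -70% to -50%; inactive = maximum activity change above -50%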;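 also: thallium influx rate constant from kinetic fluorescence after stimulation buffer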
#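 Normalized rate constant (relative to positive and negative DMSO controls) derived from a 2 min kinetic fluorescence read after stimulation; U2OS cells expressing the 3.1 isoform via virus at 1.77 x 10^8 /mL.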
# A number is an active result; – = inactive; ? = inconclusive; · = no result shown. A selection: hits, their analogues and other compounds. The true share with any hit is near 1.2%.
SMILES,TRPV1 potentiator,TRPV1 ag,KCNH2 WT inh,KCNH2 3.1 block
CC(C)c1ccc(NC(=O)c2cc(Br)ccc2Br)cc1,–,–,–,–
Cc1ccc(NC(=O)N2CCC(C(=O)c3ccc(F)cc3)CC2)cc1,–,?,–,–
Cc1ccc(Cn2c(=N)c(C(=O)NCC3CCCO3)cc3c(=O)n4cccc(C)c4nc32)cc1 (stereo not drawn),–,82,–,–
O=C(Cc1ccc(F)cc1)NC1CCCCCC1,–,?,–,-87
COc1ccc(C)cc1N(CC(=O)NC1CCCC1)C(=O)Cn1nnc(-c2ccc(C)o2)n1,–,–,–,-101
Cc1ccc(C(=O)Nc2ccc(SC(F)F)cc2)s1,–,85.8,–,–
FC(F)c1nnc2ccc(Cl)nn12,–,–,–,–
C=CCn1c(SCC(=O)N(C)CC(=O)Nc2ccc(C)cc2)nnc1-c1ccncc1,·,·,–,–
CC[N+](CC)(CC)CC(=O)Nc1ccc(SC(F)F)cc1,–,–,–,–
CCCC(C(=O)Nc1ccc(S(=O)(=O)Nc2nccs2)cc1)c1ccccc1 (stereo not drawn),–,–,–,–
COc1ccccc1N=NNc1ccccc1OC,·,·,–,–
N=c1c(C(=O)NCc2ccc(F)cc2)cc2c(=O)n3ccccc3nc2n1CC1CCCO1 (stereo not drawn),–,?,-122,-86
CCN(CC(=O)NCCc1ccc(S(N)(=O)=O)cc1)Cc1ccccc1,–,–,–,-74.4
Cc1c(Cl)ccc2sc(NC(=O)c3ccco3)nc12,–,89.5,–,–
CC(C)CN1CCC(=O)N(CCOc2ccccc2)CC1,–,–,–,–
CC(C)NC(=O)N(C)C[C@H]1Oc2ccc(NC(=O)Cc3ccccc3)cc2C(=O)N([C@H](C)CO)C[C@@H]1C,·,·,–,–
C#CCN(C[C@H]1[C@H](OC(=O)Nc2c(C)noc2C)[C@H](OC(=O)Nc2c(C)noc2C)C[C@@H](C(=O)OC)[C@H]1C(=O)OC)S(=O)(=O)c1ccc(C)cc1,·,·,–,–
O=C(O)CCC(=O)N1CCc2c([nH]c3ccccc23)C1C(F)(F)F (stereo not drawn),–,–,–,-84.5
O=C(CSc1cccc[n+]1[O-])Nc1ccc([N+](=O)[O-])cc1Cl,–,–,–,–
CCOC(=O)C1(Cc2ccccc2)CCCN(CCCn2cccn2)C1 (stereo not drawn),–,–,–,–
CCOc1ccc(CN(C)CC(=O)NCc2ccccc2)cc1,–,–,–,-87
COC(=O)CSc1nnc(CNS(=O)(=O)c2ccc(Br)cc2)n1C,–,–,–,–
CC(C)OCCCN1CC(=O)N2C(c3ccccc3)c3[nH]c4ccccc4c3C[C@H]2C1=O (stereo partly drawn),–,–,–,?
CN1CCC(N(C)CC(=O)Nc2cccc(Oc3ccccc3)c2)CC1,–,–,–,-95
COc1cc(C(=O)Oc2cccc(/C=N/NC(=O)c3cc(C)[nH]n3)c2)cc(OC)c1OC,–,–,–,–
SMILES,TRPV1 potentiator,TRPV1 ag,KCNH2 WT inh,KCNH2 3.1 block
COc1ccc(C(=O)C2CCCN(Cc3cccn3-c3ccc(Cl)cn3)C2)c(OC)c1 (stereo not drawn),–,–,–,-73
COc1cccc(NC(=O)CSc2nnc(-c3ccoc3C)n2-c2ccccc2)c1,–,–,–,–
COc1ccc(CCn2c(=N)c(C(=O)NCC3CCCO3)cc3c(=O)n4ccccc4nc32)cc1 (stereo not drawn),–,?,?,-86
CCCCCC(O)(CCN1CCCCC1)c1ccc(OCC)cc1 (stereo not drawn),–,–,-98.9,-113.9
O=C(COC(=O)C12CC3CC(CC(O)(C3)C1)C2)NCc1ccco1,–,–,·,·
OCC[C@@H]1C[C@@H](O)[C@H](O)[C@@]2(CCc3ccccc3O2)O1,–,–,-169,–
COC1OC2COC(c3ccccc3)OC2C2OC(c3ccccc3)OC12 (stereo not drawn),·,·,–,–
COc1ccccc1NC(=O)C(C)OC(=O)CSCC(=O)Nc1ccc(C)cc1C (stereo not drawn),–,–,–,-73.6
O=C(CSc1cccc[n+]1[O-])Nc1c(Br)cc([N+](=O)[O-])cc1Br,–,–,–,-133
Cc1cc(N2CCN(S(=O)(=O)c3ccc(Cl)cc3)CC2)c2ccccc2n1,–,–,?,-95.1

# High-throughput results from PubChem.
